# Screening data from PubChem BioAssay.
# Most compounds without a hit are left out; they make up all but 1.1% or so of the library.
# CIT2-GFP yeast: modulators of CIT2-GFP expression in yeast, primary screen, S. cerevisiae, GFP fusion, multiplex flow cytometry, MLPCN library; S. cerevisiae CIT2-GFP strain, 3 h; 100 means same as DMSO wells; GFP response vs DMSO, % at 10 µM; 0.065% of 320,000 active; AID 2029, 2009;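 active means GFP response relative to DMSO above a set limit, near the screen mean plus 3 SD, cut at about 150% in these data; inconclusive means Fewer than 70 cells measured for a yeast strain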;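 further: ratio of well median GFP fluorescence to mean of DMSO wells on the plate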
# MEP2-GFP yeast: modulators of MEP2-GFP levels in yeast, primary screen, S. cerevisiae, multiplex flow cytometry, MLPCN library. S. cerevisiae MEP2-GFP strain, 3 h; 100% = DMSO control level. GFP response vs DMSO, % at 10 µM. 0.51% of 330,000 active. AID 2016, 2009;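 active means GFP response versus DMSO above a set limit, roughly screen mean plus 3 SD, cut at about 180% in these data; inconclusive means fewer than 70 cells counted for a yeast strain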;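 further: median GFP fluorescence of the barcode-gated MEP2-GFP cells per well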
# AGP1 TOR yeast: modulators of AGP1-GFP expression in yeast TOR pathway, primary screen, cell-based, multiplex flow cytometry, S. cerevisiae, MLPCN library; 3 h; GFP as percent of DMSO wells; GFP response vs DMSO, % at 10 µM; 0.02% of 320,000 active;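 active means GFP response relative to DMSO above a set limit, near screen average plus 3 SD, cut at about 150% in these data; inconclusive means fewer than 70 cells counted for the yeast strain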;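 further: median GFP channel fluorescence of the gated AGP1 strain per well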
# LAP4 TOR yeast: modulators of LAP4-GFP expression in yeast, primary screen, S. cerevisiae, multiplex flow cytometry, MLPCN library; 3 h; median GFP as percent of DMSO wells; GFP response vs DMSO, % at 10 µM; 0.34% of 320,000 active; AID 2023, 2009;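 active means GFP response vs DMSO above a set limit, about the screen mean plus 3 SD, cut at about 150% in these data; inconclusive means under 70 cell events counted for the yeast strain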
# RPL19A TOR yeast: RPL19A-GFP expression modulators in yeast, primary screen, cell-based, S. cerevisiae, multiplex flow cytometry, MLPCN; S. cerevisiae RPL19A-GFP strain, 3 h; stronger effect = lower value; percent response vs DMSO, % at 10 µM; 0.3% of 330,000 active; AID 2025, 2009;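 active means percent response vs DMSO below 50%; inconclusive means fewer than 70 events counted for the yeast strain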;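 further: median channel GFP fluorescence of the barcoded RPL19A-GFP strain; lower means less RPL19A-GFP as with rapamycin TOR inhibition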
# VLA-4 inh: inhibition in human VLA-4 binding assay, primary screen, VLA-4 allosteric modulator project, MLPCN library, flow cytometry, VLA-4 expressing cells; Integrin alpha-4 (Homo sapiens), P13612; ligand binding flow cytometry; inhibition, % (about 7 µM as worked out from the volumes in the protocol); 0.2% of 330,000 active; AID 2557, 2010; in the data active means inhibition above about 50%
# VLA-4 mod pick: retest of VLA-4 allosteric modulators, confirmation, cell-based, cherry-picked plates, U937, HUTS-21 LIBS antibody. shares compounds with VLA-4 inh. U937 cells, HUTS-21 LIBS mAb binding, flow cytometry; LDV ligand present at threefold Kd. inhibition, % at 6.7 µM. 2% of 1,300 active; in the data active means inhibition above about 40%
# Numbers stand for hits; n = inactive; u = inconclusive; x = not tested or not shown.
SMILES,CIT2-GFP yeast,MEP2-GFP yeast,AGP1 TOR yeast,LAP4 TOR yeast,RPL19A TOR yeast,VLA-4 inh,VLA-4 mod pick
Cc1cc(C)n(-c2nc3c(c(=O)[nH]c(=O)n3C)n2Cc2cccc(Br)c2)n1,n,n,x,n,n,54,n
COc1ccc(-c2sc3ccc(OC)cc3c2-c2ccc(OCCN3CCOCC3)cc2)cc1,x,x,x,x,x,x,n
CN(C)CCCNS(=O)(=O)c1ccc(NC2CCCCCC2)c([N+](=O)[O-])c1,n,n,n,n,n,n,x
C=CCN(CC(=O)Nc1cccnc1)S(=O)(=O)c1ccc(Cl)cc1,n,n,n,n,n,n,x
COC(=O)c1ccc(CSc2ccc3nnc(-c4ccccn4)n3n2)o1,n,n,n,n,n,54,n
O=C(Nc1ccccc1Cl)c1cc(S(=O)(=O)N2CCCCC2)ccc1N1CCOCC1,n,n,n,n,n,n,n
CCC(C(=O)OCC(=O)Nc1c(C)n(C)n(-c2ccccc2)c1=O)c1ccccc1 (centres undefined),n,n,n,n,n,n,n
Cc1ccc(C(=O)NC(=S)Nc2ccc(NC(=O)c3cccc(Cl)c3)cc2)cc1,n,n,n,n,n,n,n
CC(C)[C@@H]1CN=C(N)N1C[C@@H]1CCCN1C[C@H](C)N1C[C@@H](Cc2ccccc2)N(CCc2ccc(Cl)c(Cl)c2)C1=N,n,n,n,n,n,53,n
Nc1nc(N)c2c(n1)CCCC2,n,n,n,n,n,n,x
CCOC(=O)c1cc(CC)sc1NC(=O)C(c1ccccc1)c1ccccc1,x,n,n,n,n,n,n
CCC(=O)c1ccc(OCC(=O)OCC(=O)N2CCc3ccccc32)cc1,n,n,n,n,n,n,x
COc1ccc2sc(-c3ccccc3OC)c(-c3ccc(OCCN(C)C)cc3)c2c1,x,x,x,x,x,x,n
CCOC(=O)c1c(C)[nH]c(C(=O)COC(=O)c2ccccn2)c1C,n,n,n,n,n,n,n
COC(=O)CCC(=O)OC1(C)C(=O)C2=CN(C(CO)CO)C(c3ccc(OC)cc3)=CC2=C(Br)C1=O (centres undefined),n,n,n,n,n,n,x
O=C(NCc1ccccn1)C(=O)NCC1OCCN1C(=O)c1ccc(Cl)cc1 (centres undefined),n,n,n,n,n,n,x
NC(=O)OCC(O)COc1ccc(Cl)cc1 (centres undefined),n,n,n,n,n,56.8,n
Cn1nc(CC(=O)NC2CCCCCCCCCCC2)c2ccccc2c1=O,n,n,n,x,n,n,x
CCOc1cccc(N2C(=O)CC(N(CCc3ccc(OC)c(OC)c3)C(=O)CC)C2=O)c1 (centres undefined),n,n,n,n,n,n,n
Cc1oc2cc3oc(=O)c(CCC(=O)NCCN4CCOCC4)c(C)c3cc2c1C,n,n,n,n,n,n,x
Cc1ccc(NC(=O)c2cc(S(=O)(=O)N3CCCCC3)ccc2N2CCOCC2)cc1S(=O)(=O)N(C)C,x,x,x,x,x,x,n
Cc1ccc(-c2nc(-c3ccccc3)no2)cc1,n,n,n,n,n,95,n
COc1cccc(CN2C(=O)NC3(CCCCCC3)C2=O)c1,n,n,n,n,n,n,x
Cc1ccccc1CNC(=O)c1ccc2nc(N3CCOCC3)sc2c1,n,n,n,n,n,n,n
